Assay outcomes as filed in PubChem BioAssay.
Only some compounds are listed: those with a hit (about 3.9% of all), similar ones and a draw of the others.
Autofluor counter: compound fluorescence in toxin protease inhibitor counterscreen; compound autofluorescence counterscreen, microsphere flow cytometry; hits give high values; fluorescence intensity (no concentration beside the values); hit rate 3.1% among 360,000; AID 624483; in the data active = fluorescence intensity above about 16000; inconclusive = no clear call, values can overlap the other calls
BoNT-F LC inh: BoNT F light chain protease inhibition; hit rate 0.22% among 360,000; inhibition, % at 10 µM; Multiplex microsphere protease cleavage assay, flow cytometry; in the data active = inhibition above about 35%, passing the limit was not always enough; inconclusive = no clear call, values can overlap the other calls
3CLpro inhibitor: SARS-CoV 3CLpro protease inhibition; P0C6X7; recombinant SARS-CoV 3CLpro, quenched FRET peptide cleavage; inhibition, % at 6 µM; hit rate 0.14% among 290,000; in the data active = inhibition above about 12%
BoNT A protease: inhibitors of Botulinum neurotoxin A light chain protease. multiplex microsphere protease substrate cleavage, flow cytometry. inhibition, % at 10 µM. hit rate 0.17% among 360,000. AID 588499
Anthrax LF inh2: blocks Bacillus anthracis lethal factor protease; inhibition, % at 10 µM; multiplex microsphere protease cleavage assay, LF; P15917; hit rate 0.12% among 360,000; AID 588501
DUSP3 inh: DUSP3 (human) phosphatase inhibition; inhibition, % at 13.3 µM; recombinant VHR phosphatase, pNPP absorbance; hit rate 0.52% among 290,000; P51452; in the data active = inhibition above about 50%
Large screens that a line does not name were inactive. Rule as the data show it, unless noted: active = inhibition above about 30%; inconclusive = no clear call, values can overlap the other calls; inactive = below that.

CCN(CC)S(=O)(=O)c1ccc(NC(=O)CSc2cccc[n+]2[O-])cc1	DUSP3 inh 52
CCCc1cc(=O)[nH]c(/N=C(\N)Nc2ccccc2)n1	none
COc1cc(CNCCSc2nnnn2C)cc(OC)c1OC	none
CC(C)CSc1ncc(-c2cccc(C(F)(F)F)c2)cn1	Autofluor counter 19690, BoNT A protease inconclusive
CC(=O)C1C(c2ccc3ncccc3c2)NC(=O)NC1(O)C(F)(F)F (stereo not given)	Autofluor counter 22750
Nc1c(NCCN2CCOCC2)c2ccccc2oc1=O	none
OCC1(CCc2ccccc2)CCN(C/C=C/c2ccccc2)CC1	DUSP3 inh 56
Nn1c(SCC(=O)Nc2ccc3c(c2)OCCO3)nnc1-c1ccncc1	none
Cc1ccc2c(c1)NC(=O)CC(c1ccccc1)=N2	none
COc1cccc(NC(=O)Cn2c(=O)oc3ccccc32)c1	Autofluor counter 23609
O=C(O)C1CC(=O)N(c2ccc(F)cc2)C1 (stereo not given)	none
CCN1Cc2c(/C=C/c3ccccc3)nc3ccc(OC)cc3c2N(c2cccc(Cl)c2)C1	BoNT A protease 53
Cc1ccc(S(=O)(=O)/N=C(\N)Nc2nc(C)c3cc(C)ccc3n2)cc1	Autofluor counter 21184
COCCn1c(-c2ccc(OC)cc2)c(-c2ccc(OC)cc2)oc1=O	none
Cc1ccc(N/C(N)=N/c2nc(CSc3ccc(C)cc3)cc(=O)[nH]2)cc1	Autofluor counter 23020
CCOc1ccc2c(C)c(C)c(=O)oc2c1OCC	Autofluor counter 23673
Cc1cc(S(=O)(=O)N2CCOCC2)ccc1OCC(=O)N1CCCC1	none
c1ccc(-c2nc3ccccc3c3nc4ccccc4n23)cc1	DUSP3 inh 50.8
CC(C)OC(=O)/C(=C\c1cccc2ccccc12)NC(=O)c1ccccc1	none
COc1ccc(-c2csc(C)n2)cc1OC	Autofluor counter 23023
COc1cccc(C(=O)C2CN(c3ccccc3)CC2c2ccc(Cl)cc2)c1 (stereo not given)	Autofluor counter 21602
CC(C)Cc1nnc(NC(=O)c2cc(-c3ccccc3)nc3ccccc23)s1	Autofluor counter 16445
CCOC(=O)N1CCC(NC(=O)c2oc3c(c2C)-c2[nH]ncc2CC3)CC1	Autofluor counter 20954, BoNT A protease inconclusive
CCCc1cc(=O)[nH]c(SCC(=O)N2CCCc3ccccc32)n1	none
Cc1ccccc1-c1nc(CN2CCC(C(=O)NCC3CCCO3)CC2)c(C)o1 (stereo not given)	Autofluor counter 25315
Cc1nnc(SCCOC(N)=O)n1C	Autofluor counter 20927
CCN1/C(=C/C=C/C=C/C=C/c2sc3ccccc3[n+]2CC)Sc2ccccc21	none
O=C(Nc1cccc2ccccc12)c1csc([C@@H]2C[C@H](O)[C@@H](CO)O2)n1	none (no result: 3CLpro inhibitor, DUSP3 inh)
c1ccc(-c2ccccc2OCCCCN2CCCCCC2)cc1	none
CCC(=NCCCN(CC)CC)c1c(O)n(C2CCCCC2)c(=O)[nH]c1=O	Autofluor counter 25763
CCN(c1ccccc1)S(=O)(=O)c1ccc(OC)c(NC(=O)c2cc(F)c(F)c(F)c2F)c1	none (no result: 3CLpro inhibitor, DUSP3 inh)
O=C(Nc1nnc(-c2ccncc2)s1)C1CCCO1 (stereo not given)	Autofluor counter 16579
CCOc1ccc(NCC(=O)Nc2ccc(Cl)cc2C)cc1	Autofluor counter 19405
O=C(Cn1c(=O)oc2ccccc21)Nc1ccc(F)c(F)c1	DUSP3 inh 57
CS(=O)(=O)N(CC(=O)Nc1ccccc1C(=O)NCc1ccco1)c1ccc2c(c1)OCCO2	Autofluor counter 23961
O=C(c1ccccc1)c1ccc(C(=O)O)c(C(=O)O)c1	none (no result: 3CLpro inhibitor, DUSP3 inh)
CCCCc1c(O)nc(N2CCN(Cc3ccccc3)CC2)[nH]c1=O	Autofluor counter 21940
Cc1ccc(N2CS(=O)(=O)/C(=C/N(C)C)C2=O)cc1	Autofluor counter 21872
CCOC(=O)C(Cc1c[nH]c2ccc([N+](=O)[O-])cc12)(NC(C)=O)C(=O)OCC	Autofluor counter inconclusive (no result: 3CLpro inhibitor, DUSP3 inh)
CCOc1ccc(C2SCC(=O)Nc3c2c(=O)[nH]n3C2CCCCCC2)cc1 (stereo not given)	Autofluor counter 24510, BoNT A protease inconclusive
CCCCCCN1C[C@@H](O)[C@H](n2cc(C3CC3)nn2)C[C@@H]1c1ccc(C)cc1	none (no result: 3CLpro inhibitor, DUSP3 inh)
C=CCn1c(Cc2cccs2)nnc1SCC(=O)Nc1ccc(OC)cc1	Autofluor counter 16196
CCOC(=O)C1C(=O)NC(N2CCN(Cc3ccccc3)CC2)=NC1c1ccccc1 (stereo not given)	none
Cc1onc(-c2ccccc2)c1-c1n[nH]c(=S)n1-c1ccc(C(=O)O)cc1	none
Clc1ccc(Cc2ccccc2)nn1	Autofluor counter 21162
CCOc1ccccc1NC(=O)c1ccc(F)c(S(=O)(=O)N2CCC3(CC2)OCCO3)c1	Autofluor counter 17156, BoNT A protease inconclusive
CS(=O)(=O)N(CC(=O)N1CCC(C(N)=O)CC1)c1cc(C(F)(F)F)ccc1Cl	none
O=C(COc1ccc2ccccc2c1Br)Nc1ncn[nH]1	Autofluor counter 21352
O=C(c1ccc(Br)o1)N1CCN(C/C=C/c2ccccc2)CC1	none
O=C(c1ccccc1)c1n[nH]c(-c2ccccc2)cc1=O	none
CN(Cc1nc2ccccc2n1C)C(=O)c1cccs1	Autofluor counter 22484
CC1CCCCN1C(=O)/C(=C\c1ccccc1)c1ccccc1 (stereo not given)	Autofluor counter 21700
Cc1ccc(-n2c(N)c(C(=O)N3CCN(C)CC3)sc2=S)cc1	Autofluor counter 21266 (no result: DUSP3 inh)
O=C(NN=C(c1ccccc1)c1ccccn1)c1ccccc1	none (no result: 3CLpro inhibitor, DUSP3 inh)
Cc1cc(C)c(C(=O)c2ccc(C(=O)N3CCCCC3)cc2)c(C)c1	none
CSc1snnc1-c1ccccc1	none
COc1cc(C(=O)OCC(C)=O)cc(NC(=O)c2ccco2)c1OC	none
COc1cccc(C(=S)N2CCOCC2)c1OS(=O)(=O)c1ccc(Cl)cc1	none
CCN(CC(=O)Nc1ccc(NC(C)=O)cc1)C(=O)CSCC(=O)Nc1ccc(C)cc1	none (no result: 3CLpro inhibitor, DUSP3 inh)
O=C(O)C1CCCCC1C(=O)Nc1ccc(F)cc1F (stereo not given)	Autofluor counter 20999
COc1cccc(CNC(=O)C2CCN(C(=O)N(C)C)CC2)c1	none
CC1CCN(C(=O)c2cc3nc(-c4ccccc4)cc(-c4ccccc4)n3n2)CC1	Autofluor counter 20793
COCC(=O)Nc1ccc2c(c1)OCC(=O)N2Cc1ccccc1F	none
COC(=O)c1ccc(OC(=O)C2CSC3(C)CCC(=O)N23)cc1 (stereo not given)	Autofluor counter inconclusive (no result: 3CLpro inhibitor, DUSP3 inh)
COCCCN1C(=O)C(=O)/C(=C(/O)c2ccc(S(=O)(=O)N3CCOCC3)cc2)C1c1cccc(Cl)c1 (stereo not given)	none
Cc1cc(Br)cn2ccnc12	Autofluor counter 22557
Cc1ccc(NC(=O)Cn2nc(C(=O)O)c3ccccc3c2=O)cc1S(=O)(=O)N1CCCCCC1	none (no result: 3CLpro inhibitor, DUSP3 inh)
CCOC(=O)N1CCN(C(=O)CCCn2c(=S)[nH]c3ccccc3c2=O)CC1	none
COC(=O)c1ccc(OC(=O)C2CC(=O)N(c3cccc(C)c3)C2)cc1 (stereo not given)	Autofluor counter 16757, BoNT A protease inconclusive
O=C(Nc1ccc2c(c1)OCCO2)c1cc(-c2ccccc2)nc2ccccc12	Autofluor counter 24974, BoNT A protease inconclusive
COc1cccc(C(=O)c2c(-c3ccccc3)ncc3cc(OC)c(OC)cc23)c1	none (no result: 3CLpro inhibitor, DUSP3 inh)
